Giardia kill: kills Giardia lamblia | Giardia lamblia trophozoite viability | activity change, % at 7.66 µM, hits read low | actives 0.15% (n = 340,000) | AID 540267; in the data active = activity change below about -80%; inconclusive = between about -30% and that limit;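 also: parasites exposed to compound for two days anaerobically before the ATP read; % is scaled to controls: 0 for no effect and ±100 for the full control effect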
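Giardia lamblia trophozoites (100 cells/well) were incubated with compounds for 48 h at 37 deg C under anaerobic conditions. Viability was read as ATP content by one-step luminescence after 15-30 min at room temperature.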
mIDH1 inhibitor: inhibitors of human mutant IDH1 R132H | IDH1-R132H enzyme, NADPH consumption, diaphorase/resazurin fluorescence | Potency, µM (highest dose often 76.6 µM), for inactives: top-dose activity change, negative = inhibition, usual class: inhibitors | actives 0.093% (n = 390,000); also: potency is read from the fitted curve at half-maximal effect; % is scaled to controls: 0 for no effect and ±100 for the full control effect; nearly all actives have a fitted effect of over 65% in size
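IDH1-R132H (0.5 ug/mL dispensed) in pH 7.5 Tris buffer was preincubated 30 min with compound, then given a substrate mix of 0.016 mM NADPH and 2 mM alpha-KG for 80 min at room temperature; remaining NADPH was read by diaphorase/resazurin fluorescence.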
Apoferritin bind: candidate novel general anesthetic via apoferritin binding; P02791; apoferritin/1-aminoanthracene competitive binding, fluorescence; Potency, µM (series often up to 77.5 µM), for inactives: at the highest dose activity change, negative = displacement, hits mostly inhibitors; actives 0.074% (n = 350,000); AID 485281; also: potency is read from the fitted curve at half-maximal effect; % is scaled to controls: 0 for no effect and ±100 for the full control effect; nearly all actives have a fitted effect of over 20% in size
Target sequence (P02791 2-175 limits assumed): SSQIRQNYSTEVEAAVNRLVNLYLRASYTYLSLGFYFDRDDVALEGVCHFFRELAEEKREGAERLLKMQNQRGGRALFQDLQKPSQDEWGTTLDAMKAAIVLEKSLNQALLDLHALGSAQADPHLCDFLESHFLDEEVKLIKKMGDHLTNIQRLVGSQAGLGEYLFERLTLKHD
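In PBS, apoferritin at 10 uM is loaded with 1-AMA from a 50% saturated solution. After 10 min of compound exposure at ambient temperature, reduced 535 nm fluorescence indicates probe displacement.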
Nrf2 activator: activates Nrf2 signaling; AID 624171; actives 0.31% (n = 410,000); AREc32 ARE-luciferase reporter (MCF7-derived line), luminescence, 24 h; Potency, µM (titrated, usually from 46.1 µM), for the others: at the highest dose activation, hits mostly activators; also: potency is read from the fitted curve at half-maximal effect; % of control where 0% means no effect; nearly all actives have a fitted effect of over 65% in size
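ARE-driven firefly luciferase activity in AREc32 cells measured after a 24 hr compound exposure at 37 deg C, using Steady-Glo reagent and a 30 min room-temperature hold.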
A549 tox-1: kills or reduces viability of A549 cells in Nrf2 counter-screen. A549 ARE-Fluc cells, CellTiter-Fluor viability, 18-24 h. Potency, µM (doses to about 46 µM), inactives show top-dose activity change, negative = cytotoxicity, actives largely listed as inhibitors. actives 0.16% (n = 390,000). AID 504648; also: potency is read from the fitted curve at half-maximal effect; % is scaled to controls: 0 for no effect and ±100 for the full control effect
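A549 ARE-Fluc cells in 5% FBS OPTI-MEM, 5000 cells/well, rested 2 h then exposed to compounds in concentration-response for 18-24 h at 37 °C. Viability by CellTiter-Fluor fluorescence (Ex 405/Em 525) after 30 min; luciferase luminescence (BugLite, 15 min, RT) read afterwards.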
Nrf2 inh: inhibitors of Nrf2 signaling; A549 ARE-Fluc reporter, luciferase luminescence, 18-24 h; Potency, µM (highest dose often 46 µM), for the others: at the top dose activity change, negative = inhibition, usual class: inhibitors; actives 2.1% (n = 360,000); AID 504444; also: potency is read from the fitted curve at half-maximal effect; % is scaled to controls: 0 for no effect and ±100 for the full control effect; nearly all actives have a fitted effect of over 60% in size
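Reporter: ARE-Fluc in A549. Exposure: 18-24 h, 37 °C, 5% CO2, 5% FBS OPTI-MEM. Readouts: fluorescent cytotoxicity (CellTiter-Fluor), then luminescent Nrf2 signal after BugLite.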
FLuc counter 3: counter-screen for Nrf2 inhibitors: firefly luciferase enzyme inhibition | actives 4% (n = 1,400) | Potency, µM (titrated, usually from 57.5 µM), without a hit: top-dose activity change, negative = inhibition, hits mostly inhibitors | shares compounds with Nrf2 inh | purified firefly luciferase, luminescence inhibition; also: potency is read from the fitted curve at half-maximal effect; % is scaled to controls: 0 for no effect and ±100 for the full control effect; nearly all actives have a fitted effect of over 65% in size
Target sequence (P08659 whole entry, looked up): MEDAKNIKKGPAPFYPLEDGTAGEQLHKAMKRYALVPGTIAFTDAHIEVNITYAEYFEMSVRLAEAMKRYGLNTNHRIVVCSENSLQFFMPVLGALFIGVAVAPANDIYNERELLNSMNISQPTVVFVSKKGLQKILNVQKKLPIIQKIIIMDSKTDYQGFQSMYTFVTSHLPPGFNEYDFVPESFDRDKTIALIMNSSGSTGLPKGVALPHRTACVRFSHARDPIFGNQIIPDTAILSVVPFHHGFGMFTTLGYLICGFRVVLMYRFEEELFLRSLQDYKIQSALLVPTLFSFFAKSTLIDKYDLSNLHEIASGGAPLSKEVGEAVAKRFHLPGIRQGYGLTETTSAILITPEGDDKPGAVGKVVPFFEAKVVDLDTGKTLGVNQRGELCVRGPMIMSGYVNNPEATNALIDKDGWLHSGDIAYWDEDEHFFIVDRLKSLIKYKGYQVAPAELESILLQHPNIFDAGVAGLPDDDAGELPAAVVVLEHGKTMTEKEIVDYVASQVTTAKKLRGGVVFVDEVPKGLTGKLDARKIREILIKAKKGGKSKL
A549 tox-2: counter-screen for Nrf2 inhibitors: cytotoxicity in A549 ARE cells. A549 ARE-Fluc cells, cytotoxicity counterscreen. actives 2% (n = 1,400). Potency, µM (titrated, usually from 46.1 µM), without a hit: top-dose activity change, negative = cytotoxicity, most hits filed as inhibitors. shares compounds with Nrf2 inh;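 also: potency is read from the fitted curve at half-maximal effect; cells exposed to compounds for 18 to 24 hours; % is scaled to controls: 0 for no effect and ±100 for the full control effect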
Nrf2 ARE inh: confirmation of Nrf2 inhibitors in A549 ARE reporter cells; shares compounds with Nrf2 inh; A549 ARE-firefly luciferase reporter, luminescence; Potency, µM (highest dose often 46.1 µM), for the others: top-dose activity change, negative = inhibition, most hits filed as inhibitors; actives 74% (n = 1,400); AID 720524; also: potency is read from the fitted curve at half-maximal effect; % is scaled to controls: 0 for no effect and ±100 for the full control effect; nearly all actives have a fitted effect of over 65% in size
Active calls of the source: *; ? = inconclusive; / = no result given; [ ] = remark or other dose. The list is not random: actives were taken first. Their share in the collection is about 2.3%. Unless noted, calls follow the shape of the dose curve; as a rule, active = well fitted curve in the direction sought with a large enough effect; inconclusive = small, poorly fitted or top-dose-only effect, or another doubt; inactive = no such curve, though single readings can be large; an effect the other way counts as inactive or inconclusive.

SMILES	Giardia kill	mIDH1 inhibitor	Apoferritin bind	Nrf2 activator	A549 tox-1	Nrf2 inh	FLuc counter 3	A549 tox-2	Nrf2 ARE inh
CCc1ccc(-n2nc3ccc(NC(=O)COc4ccc(OC)cc4)cc3n2)cc1	/	-4%	-10%	3%	-6%	1.6µM*	-18%	7%	-1%
Cc1ccc(S(=O)(=O)C(CNC(=O)COc2ccccc2)c2ccco2)cc1 (stereo unspecified)	/	-13%	3%	3%	7%	/	/	/	/
O=C(Nc1ccc2c(c1)OCCO2)c1cccc2nc3ccccc3nc12	2	3%	-11%	0%	21µM*	2.6µM*	?	12µM*	/
COc1ccc(-c2c(C)nn3c(N4CCN(Cc5ccccc5)CC4)cc(C)nc23)cc1OC	3	9%	0%	0%	-3%	4%	/	/	/
CC(=O)O[C@@H]1[C@@H](O)CN[C@@H]1Cc1ccccc1	-83*	/	6%	/	?	0.23µM*	3%	?	0.33µM*
CC(C)(C)OC(=O)N1CCC(c2c(C(=O)N3CCN(c4ncccn4)CC3)cnn2-c2ccc(F)cc2)CC1	/	0%	-5%	-1%	7%	?	/	/	/
COc1cc(C(=O)Nc2sc3c(c2C(=O)O)CCC(C)C3)cc(OC)c1OC (stereo unspecified)	-1	9%	-3%	0%	-11%	5.2µM*	-18%	-20%	7.3µM*
CN(CCOc1ccc(Cl)cc1)C(=O)c1cccc(S(=O)(=O)N2CCN(Cc3ccccc3)CC2)c1	1	10%	/	0%	-10%	8.2µM*	0%	-29%	9.2µM*
COc1ccc(NS(=O)(=O)c2ccc3c(c2)[C@H]2C=CC[C@H]2[C@@H](c2ccc(C(=O)O)cc2)N3)cc1	1	0%	-12%	0%	-14%	0%	/	/	/
COC(=O)c1[nH]c2ccc(C)cc2c1NC(=O)CN1CCN(c2ccc(F)cc2)CC1	1	8%	-9%	1%	?	8.9µM*	-14%	-19%	8.2µM*
c1ccc2c(c1)OCC(CNCC1COc3ccccc3O1)O2 (stereo unspecified)	-3	2%	-12%	1%[9.22 µM]	1%	7%	/	/	/
CCc1nnc(NC(=O)c2ccc(Cl)c(S(=O)(=O)N3CCc4ccccc43)c2)s1	6	-1%	-16%	0%	-14%	/	/	/	/
CN1c2ccccc2-c2nc(SCC(=O)Nc3ccccc3C(F)(F)F)ncc2S1(=O)=O	/	0%	-9%	7%	-12%	-20%	/	/	/
COc1cc(O)c(NC(C)=O)c2nonc12	-2	20%	-10%	-1%	-11%	-5%	/	/	/
CCn1c(C)cc(C(=O)CN2C(=O)c3ccccc3S2(=O)=O)c1C	-2	7%	/	-2%	-3%	3.7µM*	8.5µM*	3%	/
CCOC(=O)c1nn(-c2ccc(OC)cc2)c(=O)c2c(NC(=O)Cc3ccccc3)scc12	/	/	/	/	2%	8%	/	/	/
Cc1ccnc(NC(=O)C2CCN(S(=O)(=O)c3ccc4c(c3)CC(C)N4C(=O)C3CCC3)CC2)c1 (stereo unspecified)	4	2%	-2%	1%	-11%	?	/	/	/
COc1cccc(NC(=O)CCCNC(=O)Cn2cnc3sc(C)c(C)c3c2=O)c1	-21	5%	-11%	2%	10%	2%	/	/	/
CCc1ccc(NC(=O)C2CCN(S(=O)(=O)c3cccs3)CC2)cc1	11	-7%	6%	5%	-26%	3.7µM*	-4%	-8%	9.2µM*
CCCCOc1ccc(C(=O)N(Cc2nc(-c3ccc(Cl)cc3)no2)C(C)C)cc1	/	0%	79%	0%	10%	-10%	/	/	/
Cc1ccc(NS(=O)(=O)c2ccc(F)cc2)cc1C	/	/	/	/	2%	-2%	/	/	/
COc1cccc(C2c3c(ncn(-c4ccccc4Cl)c3=N)Oc3ccc4ccccc4c32)c1 (stereo unspecified)	/	/	/	/	18%	-18%	/	/	/
O=C1c2ccccc2NC(c2ccccc2OCc2ccccc2)N1Cc1ccco1 (stereo unspecified)	-21	/	/	/	-14%	?	/	/	/
CC(C)Oc1ccc(CNC(=O)c2ccc(Cn3c(=O)c4cccn4c4cccnc43)cc2)cc1	/	-3%	1%	0%	6%	2%	/	/	/
Cc1ccccc1-c1noc(-c2ccc(Cl)cc2)n1	-13	-2%	-11%	12%	1%	?	/	/	/
SMILES	Giardia kill	mIDH1 inhibitor	Apoferritin bind	Nrf2 activator	A549 tox-1	Nrf2 inh	FLuc counter 3	A549 tox-2	Nrf2 ARE inh
COc1ccc(CC(=O)Nc2nnc(C(C)(C)C)s2)cc1OC	-5	6%	?	6%	-24%	9.2µM*	-1%	-3%	3%
CCOC(=O)c1ccc(Nc2nc3nonc3nc2Nc2cccc(C)c2C)cc1	/	-4%	-20%	0%	?	2.3µM*	15µM*	?	5.8µM*
CC(=O)c1ccc(S(=O)(=O)N2CCN(c3nc(-c4ccccc4)nc4ccccc34)CC2)cc1	27	/	/	/	0%	7%	/	/	/
COc1cc(CNc2nnnn2C)ccc1OCc1ccc(F)cc1Cl	17	11%	?	3%	2%	-10%	/	/	/
CCC(=O)[C@@]1(C)[C@H](C)C[C@H]2[C@@H]3CCC4=CC(=O)C=C[C@]4(C)[C@H]3[C@@H](O)C[C@@]21C	3	-3%	/	-1%	-9%	0.016µM*	3%	-9%	0.018µM*
O=S(=O)(N1CCN(c2nc(-c3cccs3)nc3ccccc23)CC1)C(F)(F)F	17	/	/	/	12%	-5%	/	/	/
COc1ccc(/C=C/c2ccccn2)cc1	/	/	/	/	/	/	-2%	-30%	2.3µM*
CC(=O)N1CCCC1c1nc2ccccc2n1Cc1ccccc1C (stereo unspecified)	/	-3%	?	1%	?	3.3µM*	1%	-7%	18%
COc1ccc(-c2ccc(C(=O)NCc3ccc(C(F)(F)F)cc3)c3occc23)c(C)c1	/	/	/	1%	/	/	/	/	/
CCCC[C@@H]1CC2=C(C(=O)OC(C)(C)O2)[C@H](c2ccc(C(C)C)cc2)O1	/	/	/	3%	/	/	/	/	/

Screening data deposited in PubChem BioAssay by National Center for Advancing Translational Sciences (NCATS).
